GPR151 ag: human GPR151 activation; Q8TDV0; PathHunter beta-arrestin GPR151 cells, luminescence; activation, % at 11.2 µM; 1% of 650,000 active; AID 1508602; in the data active means activation above about 4.9%
TEAD-YAP inh: TEAD-YAP interaction inhibition; inhibition, % at 9.12 µM; AID 1259422; HEK-TIYL cells, TEAD-Gal4/YAP UAS-luciferase luminescence; 1.4% of 640,000 active; in the data active means inhibition above about 32%
MITF primary: inhibitors of human MITF; O75030; 0.91% of 650,000 active; AlphaScreen MITF homodimerization, bead proximity signal; inhibition, % at 2.6 µM; AID 1259374; in the data active means inhibition above about 50%
FBW7 activator: human FBW7 E3 ligase activation, primary screen; Q969H0; 0.13% of 650,000 active; AID 1259310; AlphaScreen FBW7–phospho-cyclin E peptide binding, activator screen; normalized activity (activation), % at 26.1 µM; in the data active means normalized activity above about 1.9%;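 further: purified mutant Fbw7 with reduced substrate affinity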
Target sequence (Q969H0 whole entry, looked up): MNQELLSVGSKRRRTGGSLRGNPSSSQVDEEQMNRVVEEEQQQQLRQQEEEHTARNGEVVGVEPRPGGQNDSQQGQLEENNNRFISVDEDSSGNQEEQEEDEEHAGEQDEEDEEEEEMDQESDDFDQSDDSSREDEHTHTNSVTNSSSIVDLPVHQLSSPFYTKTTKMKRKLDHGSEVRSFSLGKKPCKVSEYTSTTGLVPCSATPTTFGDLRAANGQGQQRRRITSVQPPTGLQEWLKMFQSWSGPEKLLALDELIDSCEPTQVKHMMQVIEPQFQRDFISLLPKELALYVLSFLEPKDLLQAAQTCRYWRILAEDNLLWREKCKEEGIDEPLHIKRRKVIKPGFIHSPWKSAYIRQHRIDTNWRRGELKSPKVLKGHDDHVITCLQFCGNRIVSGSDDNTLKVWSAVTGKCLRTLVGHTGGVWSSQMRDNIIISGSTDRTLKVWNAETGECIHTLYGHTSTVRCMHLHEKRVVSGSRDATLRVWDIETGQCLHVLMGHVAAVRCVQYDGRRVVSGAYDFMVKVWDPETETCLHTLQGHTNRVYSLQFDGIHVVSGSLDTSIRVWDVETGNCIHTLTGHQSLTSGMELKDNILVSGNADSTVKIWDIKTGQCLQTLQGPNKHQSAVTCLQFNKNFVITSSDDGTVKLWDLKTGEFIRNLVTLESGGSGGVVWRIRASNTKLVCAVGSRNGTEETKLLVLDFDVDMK
GPR151 conf act: confirmation of human GPR151 activators | shares compounds with GPR151 ag | GPR151 PathHunter beta-arrestin cells, luminescence, 90 min; % of EA-reagent control over plate median | activation, % at 11.2 µM | 6,700 tested, under 10 active | AID 1508609;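 active means mean percent activation across replicates above the confirmation screen cutoff of 4.91%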
GPR119 ag: activates human GPR119 in a GPR151 counter-screen; GPR119 PathHunter beta-arrestin cells, luminescence, 90 min; 0 = compound-well median, 100 = enzyme-acceptor control; 0.3% of 6,700 active; activation, % at 11.2 µM; shares compounds with GPR151 ag; AID 1508611;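 active means mean percent activation in the counterscreen above 29.09%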;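 further: counterscreen on off-target GPR119 to flag nonselective hits from the GPR151 activator screen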
Numbers stand for hits. Compounds with a hit are over-represented: about 3.5% of the library has one in this group of screens.

For Cc1nnc2ccc(SCC(=O)NCc3csc(-c4cccs4)n3)nn12 the results were GPR151 ag 5.6, TEAD-YAP inh inactive, MITF primary inactive, FBW7 activator inactive, GPR151 conf act inactive and GPR119 ag inactive.
`CCOC(=O)C(=O)Nc1ncc(Cl)s1` gave GPR151 ag 5.4, TEAD-YAP inh inactive, MITF primary inactive, FBW7 activator inactive, GPR151 conf act inactive and GPR119 ag inactive.
Screening COc1cc(/C=C2\C(=O)N(C)C(=O)N(c3ccccc3)C2=O)cc(OC)c1O returned GPR151 ag inactive, TEAD-YAP inh inactive, MITF primary inactive and FBW7 activator inactive.
For Cc1ccc(C(=O)NNC(=O)C2CCN(C(=O)Cc3ccc(Cl)cc3)CC2)cc1 the results were GPR151 ag inactive, TEAD-YAP inh inactive, MITF primary inactive and FBW7 activator inactive.
Screening Cc1cccc(-c2nc(CS(=O)CC(=O)NC(C)c3ccccc3)c(C)o2)c1 (stereo not drawn) returned GPR151 ag 7.2, TEAD-YAP inh inactive, MITF primary inactive, FBW7 activator inactive, GPR151 conf act inactive and GPR119 ag inactive.
Screening O=[N+]([O-])c1ccc(Nc2nc(-c3ccccc3)cs2)cc1 returned GPR151 ag 6.1, TEAD-YAP inh inactive, MITF primary inactive, FBW7 activator inactive, GPR151 conf act inactive and GPR119 ag inactive.
O=[N+]([O-])c1cccc(CONc2ncnc3nonc23)c1 was read as GPR151 ag inactive, TEAD-YAP inh inactive, MITF primary inactive and FBW7 activator inactive.
`CC(=O)Nc1ccc(Nc2nc(-c3ccc(C(=O)NC4CC4)cc3)nc3nc[nH]c23)cc1` gave GPR151 ag 7.8, TEAD-YAP inh inactive, MITF primary inactive, FBW7 activator inactive, GPR151 conf act inactive and GPR119 ag inactive.
For CN1C(=O)C(C)(C)c2cc(S(=O)(=O)N3CCN(c4ccccc4F)CC3)ccc21 the results were GPR151 ag 5.1, TEAD-YAP inh inactive, MITF primary inactive, FBW7 activator inactive, GPR151 conf act inactive and GPR119 ag inactive.
`CCOc1cc(C2C(C#N)=C(N)Oc3n[nH]c(C)c32)ccc1OC(C)C` (stereo not drawn) gave GPR151 ag inactive, TEAD-YAP inh inactive, MITF primary inactive and FBW7 activator inactive.
COc1ccc(C(=O)N2CCN(Cc3cc(OC)c(OC)c(OC)c3)CC2)cc1OC was read as GPR151 ag inactive, TEAD-YAP inh inactive, MITF primary inactive and FBW7 activator inactive.
CCn1c(SCC(=O)Nc2ccc(C(N)=O)cc2)nnc1-c1ccco1 was read as GPR151 ag 6.8, TEAD-YAP inh inactive, MITF primary inactive, FBW7 activator inactive, GPR151 conf act inactive and GPR119 ag inactive.
Screening Cc1ccc(NC(=O)Cc2nn(C)c(=O)c3ccccc23)cc1F returned GPR151 ag inactive, TEAD-YAP inh inactive, MITF primary inactive and FBW7 activator inactive.
CNC(=O)C1=C(C)NC(=S)NC1c1ccccc1OC (stereo not drawn) was read as GPR151 ag 9.5, TEAD-YAP inh inactive, MITF primary inactive, FBW7 activator inactive, GPR151 conf act inactive and GPR119 ag inactive.
For O=C(O)C/C(=C\c1ccc2c(c1)OCCO2)c1nc2ccccc2s1 the results were GPR151 ag inactive, TEAD-YAP inh inactive, MITF primary inactive and FBW7 activator inactive.
Screening CCC(C)CC(=O)N1CCC(C2(CCC(C)C)NC(=O)N(CCN(C)C)C2=O)CC1 (stereo not drawn) returned GPR151 ag 7.5, TEAD-YAP inh inactive, MITF primary inactive, FBW7 activator inactive, GPR151 conf act inactive and GPR119 ag inactive.
For CCCCNC(=O)c1ccccc1[N+](=O)[O-] the results were GPR151 ag inactive, TEAD-YAP inh inactive, MITF primary inactive and FBW7 activator inactive.
For CC(=O)N1CCC(N(C(=O)Nc2c(F)cccc2F)C(C)C)CC1 the results were GPR151 ag 9.1, TEAD-YAP inh inactive, MITF primary inactive, FBW7 activator inactive, GPR151 conf act inactive and GPR119 ag inactive.
`CCOC(=O)N1CCN(c2nc(C)nc3sc(C)c(C)c23)CC1` gave GPR151 ag inactive, TEAD-YAP inh inactive, MITF primary inactive and FBW7 activator inactive.
Screening Cc1ccccc1C(=O)Nc1ccc(C(=O)OC(C)C)cc1 returned GPR151 ag inactive, TEAD-YAP inh inactive, MITF primary inactive and FBW7 activator inactive.
`COc1ccc(S(=O)(=O)NCc2ccncc2)cc1OC` gave GPR151 ag 5.4, TEAD-YAP inh inactive, MITF primary inactive, FBW7 activator inactive, GPR151 conf act inactive and GPR119 ag inactive.
CCOc1cc(C)c(C(C)C)cc1S(=O)(=O)N(CC)CC was read as GPR151 ag 16, TEAD-YAP inh inactive, MITF primary inactive, FBW7 activator inactive, GPR151 conf act inactive and GPR119 ag inactive.
Screening COCCN(C(=O)Cc1ccc(F)cc1)C1CCN(Cc2ccncc2)CC1 returned GPR151 ag 6.6, TEAD-YAP inh inactive, MITF primary inactive, FBW7 activator inactive, GPR151 conf act inactive and GPR119 ag inactive.
For O=C(COc1ccccc1[N+](=O)[O-])N/N=C/c1ccccc1Cl the results were GPR151 ag 22, TEAD-YAP inh inactive, MITF primary inactive, FBW7 activator inactive, GPR151 conf act inactive and GPR119 ag inactive.
Screening COc1ccc(NC(=O)Cc2ccccc2[N+](=O)[O-])cc1OC returned GPR151 ag 6.5, TEAD-YAP inh inactive, MITF primary inactive, FBW7 activator inactive, GPR151 conf act inactive and GPR119 ag inactive.
Screening O=C(c1ccc2c(=O)n(Cc3ccc4c(c3)OCO4)c(SCc3ccccc3Cl)nc2c1)N1CCC2(CC1)OCCO2 returned GPR151 ag inactive, TEAD-YAP inh inactive, MITF primary inactive and FBW7 activator inactive.
For CCS/C(=C(\C#N)C(N)=O)c1ccc(-c2ccccc2)[nH]1 the results were GPR151 ag 5.2, TEAD-YAP inh inactive, MITF primary inactive, FBW7 activator inactive, GPR151 conf act inactive and GPR119 ag inactive.
Screening COc1cc(C2Nc3ccccc3NC3=C2C(=O)CC(c2ccccc2)C3)c(OC)cc1Br (stereo not drawn) returned GPR151 ag inactive, TEAD-YAP inh inactive, MITF primary inactive and FBW7 activator inactive.
Screening CCN1C(=O)/C(=C/c2ccc(OCc3ccc(C(=O)O)cc3)cc2)NC1=S returned GPR151 ag 7.8, TEAD-YAP inh inactive, MITF primary inactive, FBW7 activator inactive, GPR151 conf act inactive and GPR119 ag inactive.
For COc1ccc(CNC(=O)c2c(Cl)cccc2Cl)cc1 the results were GPR151 ag 5.7, TEAD-YAP inh inactive, MITF primary inactive, FBW7 activator inactive, GPR151 conf act inactive and GPR119 ag inactive.
For Cc1ccc(C(=O)Nc2ccc(C(=O)N/N=C/c3cccc(C)n3)cc2)cc1 the results were GPR151 ag 6.1, TEAD-YAP inh inactive, MITF primary inactive, FBW7 activator inactive, GPR151 conf act inactive and GPR119 ag inactive.

Source: PubChem BioAssay
